13 compounds from PubChem BioAssay (EPA / NIEHS) can be followed below.

Structures are written as SMILES. Values joined by “and” are separate entries in the source; they are usually repeats but may differ in a detail not shown here. Identical values can stand only once. Results filed as inconclusive are left out. The source holds several records for some structures; these can differ, active in one and inactive in another. Active and inactive are the calls of the source. How the source made its calls: active means hit-call score of the fitted dose curve at least 0.9, where 1 is the maximum; inconclusive means response in the unintended direction; inactive means score below 0.9.

The target of test [1] is human MAP Kinase-Activated Protein Kinase 2 (MAPKAPK2), MAPKAPK2 (gene 9261) (UniProt P49137). The experiment in a line: NVS_ENZ_hMAPKAPK2: NovaScreen (NVS) Enzymatic Assay for human MAP Kinase-Activated Protein Kinase 2 (MAPKAPK2) (AID 2283178). In outline:
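Cell-free recombinant human MAPKAPK2 activity measured by fluorescence with electrophoretic mobility shift separation of substrate and product, 1 hr after dosing. Loss of signal versus DMSO; primary screen at 25 uM, concentration-response up to 50 uM.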

Test [2] concerns the target Collagenase 3 (Homo sapiens) (UniProt P45452). Description: NVS_ENZ_hMMP13: NovaScreen (NVS) Enzymatic Assay for human Matrix Metalloproteinase-13 (MMP13) (AID 2283182). The method, then: (§1) NVS_ENZ_hMMP13 is a biochemical, single-readout assay that uses extracted gene-proteins in a cell-free assay. Measurements were taken 1 hour after chemical dosing in a 96-well plate.NVS_ENZ_hMMP13 is one of one assay component(s) measured or calculated from the NVS_ENZ_hMMP13 assay. It is designed to make measurements of enzyme activity, a form of enzyme reporter, as detected with fluorescence intensity signals by Fluorescence technology.Data from the assay component NVS_ENZ_hMMP13 was analyzed into 1 assay endpoint. This assay endpoint, NVS_ENZ_hMMP13, was analyzed in the positive analysis fitting direction relative to DMSO as the negative control and baseline of activity. Using a type of enzyme reporter, loss-of-signal activity can be used to understand changes in the enzymatic activity as they relate to the gene MMP13. Furthermore, this assay endpoint can be referred to as a primary readout, because this assay has produced multiple assay endpoints where this one serves a enzymatic activity function. To generalize the intended target to other relatable targets, this assay endpoint is annotated to the protease intended target family, where the subfamily is matrix metalloproteinase.
(§2) Binding assays used specific radioligands (tritiated, iodinated) with non-radioactive competitive displacement ligands in agonist or antagonist protocols (as indicated) and various reference compounds and inhibitors to titrate specific binding to receptors and transporters. Most enzyme assays (CYPs, kinases, phosphatases, proteases, HDACs) used recombinant protein and specific substrates (fluorescence mostly, some colorimetric and radioactive) and inhibitors, followed by a biochemical separation of substrate and product. All assays for the biochemical HTS were initially run in duplicate at a single concentration (10 uM for CYP450 assays and 25 uM for all others). Assay-chemical combinations meeting a pre-defined threshold (e.g., 30% inhibition and other criteria defined below) were then run in singleton concentration-response format with maximum concentration of 20 uM for CYPs and 50 uM for all others. Each assay was run with positive and negative controls, and concurrent controls on every plate. The follow-up (secondary) screen tested active chemical-pairs in concentration series, as well as a few additional assays not tested in the primary screen, some selected negative inactives, and several cases re-run in the concentration series for confirmatory purposes.

Test [3] addresses human Janus Kinase 2 (Jak2), JAK2 (gene 3717) (UniProt O60674). The experiment in a line: NVS_ENZ_hJak2: NovaScreen (NVS) Enzymatic Assay for human Janus Kinase 2 (Jak2) (AID 2283169). In outline: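 Cell-free recombinant human JAK2 enzyme activity assay, fluorescence/electrophoretic mobility shift read 1 h after dosing. Screened in duplicate at 25 uM, then concentration-response up to 50 uM; activity as signal loss relative to DMSO.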

The target of test [4] is Mitogen-activated protein kinase 3 (Homo sapiens) (UniProt P27361). Description: NVS_ENZ_hMAPK3: NovaScreen (NVS) Enzymatic Assay for human Mitogen-Activated Protein Kinase 3 (MAPK 3) (AID 2283177). In outline: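 Cell-free enzymatic assay with recombinant protein and specific substrate; fluorescence and electrophoretic mobility shift read-out 1 h after dosing. Primary screen duplicate at 25 uM; actives then run in concentration-response up to 50 uM, loss of signal versus DMSO.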
Mitogen-activated protein kinase 3 (Homo sapiens), sequence (P27361 whole entry, looked up): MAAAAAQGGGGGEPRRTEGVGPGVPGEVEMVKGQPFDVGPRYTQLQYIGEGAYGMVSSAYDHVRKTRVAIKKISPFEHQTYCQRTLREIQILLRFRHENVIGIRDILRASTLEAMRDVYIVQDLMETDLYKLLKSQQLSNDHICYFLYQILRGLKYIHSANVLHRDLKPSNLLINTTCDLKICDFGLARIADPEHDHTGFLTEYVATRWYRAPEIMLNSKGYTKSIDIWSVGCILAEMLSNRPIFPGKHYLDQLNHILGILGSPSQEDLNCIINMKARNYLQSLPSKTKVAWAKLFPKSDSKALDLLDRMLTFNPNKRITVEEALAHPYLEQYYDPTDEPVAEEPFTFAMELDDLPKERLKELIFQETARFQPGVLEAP

The target in test [5] is human Matrix Metalloproteinase-2 (MMP2), MMP2 (gene 4313) (UniProt P08253). The experiment in a line: NVS_ENZ_hMMP2: NovaScreen (NVS) Enzymatic Assay for human Matrix Metalloproteinase-2 (MMP2) (AID 2283184). In outline: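 Cell-free recombinant MMP2 activity with a fluorescent substrate, read 1 h after dosing. Primary screen in duplicate at 25 uM; actives then run in concentration series; loss of signal fitted versus DMSO.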

Test [6] concerns the target human Mitogen-Activated Protein Kinase 1 (MAPK 1), MAPK1 (gene 5594) (UniProt P28482). Description: NVS_ENZ_hMAPK1: NovaScreen (NVS) Enzymatic Assay for human Mitogen-Activated Protein Kinase 1 (MAPK 1) (AID 2283175). In outline: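 Cell-free recombinant human MAPK1 enzymatic assay, fluorescence/electrophoretic mobility shift read at 1 h; loss of signal vs DMSO. Primary screen in duplicate at 25 uM; actives (e.g. ≥30% inhibition) run as concentration-response up to 50 uM.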

Test [7] addresses human Matrix Metalloproteinase-7 (MMP7), MMP7 (gene 4316) (UniProt P09237). Description: NVS_ENZ_hMMP7: NovaScreen (NVS) Enzymatic Assay for human Matrix Metalloproteinase-7 (MMP7) (AID 2283183). The method, then: as §1, with “NVS_ENZ_hMMP7” for “NVS_ENZ_hMMP13”, “plate.NVS_ENZ_hMMP7” for “plate.NVS_ENZ_hMMP13”, “NVS_ENZ_hMMP7,” for “NVS_ENZ_hMMP13,”, “MMP7.” for “MMP13.”
as §2

The target of test [8] is human MET Proto-Oncogene, Receptor Tyrosine Kinase (MET), MET (gene 4233) (UniProt P08581). The experiment in a line: NVS_ENZ_hMet: NovaScreen (NVS) Enzymatic Assay for human MET Proto-Oncogene, Receptor Tyrosine Kinase (MET) (AID 2283180). In outline:
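Cell-free MET kinase assay using recombinant protein and fluorescent substrate, with mobility-shift separation; read 1 h after dosing. Primary duplicate at 25 uM; actives in singleton concentration-response to 50 uM maximum. Signal loss versus DMSO.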

In test [9] the target is human Matrix Metalloproteinase-3 (MMP3), MMP3 (gene 4314) (UniProt P08254). Description: NVS_ENZ_hMMP3: NovaScreen (NVS) Enzymatic Assay for human Matrix Metalloproteinase-3 (MMP3) (AID 2283185). In outline:
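Cell-free recombinant human MMP3 activity, fluorescence intensity read 1 h after dosing. Primary screen duplicate at 25 uM, actives retested in concentration series; loss of signal vs DMSO baseline.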

The target in test [10] is human Matrix Metalloproteinase-1 (MMP1), MMP1 (gene 4312) (UniProt P03956). Description: NVS_ENZ_hMMP1: NovaScreen (NVS) Enzymatic Assay for human Matrix Metalloproteinase-1 (MMP1) (AID 2283181). The method, then: as §1, with “NVS_ENZ_hMMP1” for “NVS_ENZ_hMMP13”, “plate.NVS_ENZ_hMMP1” for “plate.NVS_ENZ_hMMP13”, “NVS_ENZ_hMMP1,” for “NVS_ENZ_hMMP13,”, “MMP1.” for “MMP13.”
human Matrix Metalloproteinase-1 (MMP1), MMP1 (gene 4312), sequence (P03956 whole entry, looked up): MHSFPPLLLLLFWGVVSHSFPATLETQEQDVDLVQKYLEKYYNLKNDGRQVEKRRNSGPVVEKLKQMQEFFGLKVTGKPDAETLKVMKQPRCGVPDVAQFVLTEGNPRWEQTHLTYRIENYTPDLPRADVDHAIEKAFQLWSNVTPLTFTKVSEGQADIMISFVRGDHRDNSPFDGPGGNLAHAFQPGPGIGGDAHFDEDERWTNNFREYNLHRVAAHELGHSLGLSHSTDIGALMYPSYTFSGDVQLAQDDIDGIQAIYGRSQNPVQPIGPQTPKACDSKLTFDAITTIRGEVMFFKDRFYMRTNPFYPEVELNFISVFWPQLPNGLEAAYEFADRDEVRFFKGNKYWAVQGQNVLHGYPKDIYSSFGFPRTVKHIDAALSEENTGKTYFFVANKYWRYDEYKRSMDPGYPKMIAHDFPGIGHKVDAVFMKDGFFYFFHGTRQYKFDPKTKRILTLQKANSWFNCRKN
Binding assays used specific radioligands (tritiated, iodinated) with non-radioactive competitive displacement ligands in agonist or antagonist protocols (as indicated) and various reference compounds and inhibitors to titrate specific binding to receptors and transporters. Most enzyme assays (CYPs, kinases, phosphatases, proteases, HDACs) used recombinant protein and specific substrates (fluorescence mostly, some colorimetric and radioactive) and inhibitors, followed by a biochemical separation of substrate and product. All assays for the biochemical HTS were initially run in duplicate at a single concentration (10 uM for CYP450 assays and 25 uM for all others). […]

human Janus Kinase 2 (Jak2), JAK2 (gene 3717), sequence (O60674 whole entry, looked up): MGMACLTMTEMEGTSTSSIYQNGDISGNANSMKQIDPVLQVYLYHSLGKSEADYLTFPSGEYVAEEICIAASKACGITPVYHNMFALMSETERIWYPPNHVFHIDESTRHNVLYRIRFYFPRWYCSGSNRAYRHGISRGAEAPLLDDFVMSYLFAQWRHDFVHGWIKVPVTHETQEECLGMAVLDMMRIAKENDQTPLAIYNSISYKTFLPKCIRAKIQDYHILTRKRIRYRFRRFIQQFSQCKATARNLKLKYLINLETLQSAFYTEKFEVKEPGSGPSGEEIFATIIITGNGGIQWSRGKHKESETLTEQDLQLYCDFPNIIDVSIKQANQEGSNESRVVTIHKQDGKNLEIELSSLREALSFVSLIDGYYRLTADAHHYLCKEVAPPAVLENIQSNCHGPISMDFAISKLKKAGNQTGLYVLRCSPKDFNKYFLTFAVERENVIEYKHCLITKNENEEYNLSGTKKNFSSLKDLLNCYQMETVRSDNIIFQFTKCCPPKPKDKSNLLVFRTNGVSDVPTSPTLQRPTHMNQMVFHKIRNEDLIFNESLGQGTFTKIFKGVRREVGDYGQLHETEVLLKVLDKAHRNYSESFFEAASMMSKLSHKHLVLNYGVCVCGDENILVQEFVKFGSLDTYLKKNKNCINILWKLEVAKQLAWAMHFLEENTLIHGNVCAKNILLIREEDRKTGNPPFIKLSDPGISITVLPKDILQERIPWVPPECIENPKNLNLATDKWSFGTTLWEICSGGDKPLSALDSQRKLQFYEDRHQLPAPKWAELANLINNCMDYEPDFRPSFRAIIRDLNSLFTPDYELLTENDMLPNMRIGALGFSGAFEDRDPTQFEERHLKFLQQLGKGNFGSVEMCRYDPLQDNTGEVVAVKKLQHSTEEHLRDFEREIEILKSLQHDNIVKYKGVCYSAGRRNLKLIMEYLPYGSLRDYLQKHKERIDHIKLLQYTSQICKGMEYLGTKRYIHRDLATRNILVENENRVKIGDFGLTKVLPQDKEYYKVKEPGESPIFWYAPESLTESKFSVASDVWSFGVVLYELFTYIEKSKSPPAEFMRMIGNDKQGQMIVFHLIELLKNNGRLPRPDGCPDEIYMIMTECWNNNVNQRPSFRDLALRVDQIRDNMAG
human Matrix Metalloproteinase-7 (MMP7), MMP7 (gene 4316), sequence (P09237 whole entry, looked up): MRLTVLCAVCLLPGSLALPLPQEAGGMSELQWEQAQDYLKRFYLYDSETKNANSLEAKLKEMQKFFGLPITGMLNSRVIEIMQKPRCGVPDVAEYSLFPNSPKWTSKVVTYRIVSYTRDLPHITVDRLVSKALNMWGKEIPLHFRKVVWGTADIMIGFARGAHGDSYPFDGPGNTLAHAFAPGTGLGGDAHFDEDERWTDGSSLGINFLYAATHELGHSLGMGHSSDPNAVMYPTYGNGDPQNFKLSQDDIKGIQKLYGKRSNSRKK
human MET Proto-Oncogene, Receptor Tyrosine Kinase (MET), MET (gene 4233), sequence (P08581 whole entry, looked up): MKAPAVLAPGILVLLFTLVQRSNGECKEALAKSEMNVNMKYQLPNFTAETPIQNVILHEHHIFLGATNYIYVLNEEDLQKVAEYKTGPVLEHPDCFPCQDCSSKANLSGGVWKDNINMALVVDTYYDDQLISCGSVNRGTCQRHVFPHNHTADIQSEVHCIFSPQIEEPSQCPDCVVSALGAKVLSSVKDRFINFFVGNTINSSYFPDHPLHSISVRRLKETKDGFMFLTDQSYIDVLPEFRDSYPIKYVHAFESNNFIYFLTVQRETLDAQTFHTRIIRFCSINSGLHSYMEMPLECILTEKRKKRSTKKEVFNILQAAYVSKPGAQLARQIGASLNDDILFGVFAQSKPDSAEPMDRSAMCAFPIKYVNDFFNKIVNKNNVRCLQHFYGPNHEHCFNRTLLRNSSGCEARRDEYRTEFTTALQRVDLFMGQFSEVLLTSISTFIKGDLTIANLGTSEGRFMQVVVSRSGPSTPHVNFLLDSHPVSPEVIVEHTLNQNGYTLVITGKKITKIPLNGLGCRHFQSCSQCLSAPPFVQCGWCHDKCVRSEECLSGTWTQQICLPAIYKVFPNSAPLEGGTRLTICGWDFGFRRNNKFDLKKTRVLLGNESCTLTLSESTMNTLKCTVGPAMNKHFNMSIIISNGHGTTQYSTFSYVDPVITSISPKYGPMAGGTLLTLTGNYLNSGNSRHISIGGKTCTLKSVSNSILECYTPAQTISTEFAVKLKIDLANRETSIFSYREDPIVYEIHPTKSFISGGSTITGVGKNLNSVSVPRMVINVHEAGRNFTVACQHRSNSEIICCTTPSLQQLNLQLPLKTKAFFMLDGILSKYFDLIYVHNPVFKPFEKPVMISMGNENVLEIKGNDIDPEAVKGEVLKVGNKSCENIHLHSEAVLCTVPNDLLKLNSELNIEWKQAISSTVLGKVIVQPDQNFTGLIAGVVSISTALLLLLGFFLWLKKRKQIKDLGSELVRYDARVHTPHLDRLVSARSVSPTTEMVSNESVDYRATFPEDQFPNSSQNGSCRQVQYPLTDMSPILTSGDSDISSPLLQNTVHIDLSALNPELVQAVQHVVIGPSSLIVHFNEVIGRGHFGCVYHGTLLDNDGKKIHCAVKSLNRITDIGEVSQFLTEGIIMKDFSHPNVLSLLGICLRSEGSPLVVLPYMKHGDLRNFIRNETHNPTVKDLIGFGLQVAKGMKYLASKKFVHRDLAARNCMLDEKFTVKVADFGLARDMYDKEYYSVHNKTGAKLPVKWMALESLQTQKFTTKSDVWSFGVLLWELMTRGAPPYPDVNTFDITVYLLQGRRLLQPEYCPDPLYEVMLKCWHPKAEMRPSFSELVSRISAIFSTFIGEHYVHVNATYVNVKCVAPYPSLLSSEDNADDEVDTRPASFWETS
human MAP Kinase-Activated Protein Kinase 2 (MAPKAPK2), MAPKAPK2 (gene 9261), sequence (P49137 whole entry, looked up): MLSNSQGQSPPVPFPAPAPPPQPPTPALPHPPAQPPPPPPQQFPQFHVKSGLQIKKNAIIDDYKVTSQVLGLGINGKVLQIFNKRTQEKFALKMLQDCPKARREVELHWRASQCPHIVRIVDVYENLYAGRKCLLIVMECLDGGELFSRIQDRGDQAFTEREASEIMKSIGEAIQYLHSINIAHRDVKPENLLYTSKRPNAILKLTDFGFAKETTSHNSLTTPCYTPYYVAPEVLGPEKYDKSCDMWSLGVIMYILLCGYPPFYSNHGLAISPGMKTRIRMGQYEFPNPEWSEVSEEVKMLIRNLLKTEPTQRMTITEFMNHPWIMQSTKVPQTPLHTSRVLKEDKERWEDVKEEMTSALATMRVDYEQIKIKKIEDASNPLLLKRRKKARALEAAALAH
human Matrix Metalloproteinase-3 (MMP3), MMP3 (gene 4314), sequence (P08254 whole entry, looked up): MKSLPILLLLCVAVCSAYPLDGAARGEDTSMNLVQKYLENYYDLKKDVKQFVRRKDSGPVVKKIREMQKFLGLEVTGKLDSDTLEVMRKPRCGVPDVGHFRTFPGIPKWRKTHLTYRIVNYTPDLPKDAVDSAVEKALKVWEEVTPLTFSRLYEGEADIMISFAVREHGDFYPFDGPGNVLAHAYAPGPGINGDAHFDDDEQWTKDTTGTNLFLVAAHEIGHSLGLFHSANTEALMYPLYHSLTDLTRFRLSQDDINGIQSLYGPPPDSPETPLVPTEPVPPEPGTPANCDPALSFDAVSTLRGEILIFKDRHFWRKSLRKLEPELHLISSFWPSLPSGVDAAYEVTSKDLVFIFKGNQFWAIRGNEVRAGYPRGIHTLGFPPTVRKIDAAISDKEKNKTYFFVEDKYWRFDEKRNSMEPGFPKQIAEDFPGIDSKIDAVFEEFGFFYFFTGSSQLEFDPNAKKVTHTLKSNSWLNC
human Mitogen-Activated Protein Kinase 1 (MAPK 1), MAPK1 (gene 5594), sequence (P28482 whole entry, looked up): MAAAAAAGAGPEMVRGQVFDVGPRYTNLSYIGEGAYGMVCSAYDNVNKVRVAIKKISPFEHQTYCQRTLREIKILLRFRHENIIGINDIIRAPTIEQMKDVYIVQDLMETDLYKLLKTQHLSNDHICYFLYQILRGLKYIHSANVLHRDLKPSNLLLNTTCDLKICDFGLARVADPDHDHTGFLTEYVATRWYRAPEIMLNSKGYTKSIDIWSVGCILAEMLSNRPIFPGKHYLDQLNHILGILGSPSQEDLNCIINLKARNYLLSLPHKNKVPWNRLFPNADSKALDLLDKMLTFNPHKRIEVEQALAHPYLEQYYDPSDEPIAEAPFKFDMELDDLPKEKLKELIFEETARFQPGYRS

The AC50 is the concentration at which the activity in the assay is half-maximal. Take `Cc1cc(C)nc(NC(=O)NS(=O)(=O)c2ccccc2C(=O)OC2COC2)n1`: in test [1], the AC50 was 18.6 µM (active).

With `O=C(Nc1ccccc1)Nc1cnns1`, in test [2], the result was inactive.

For the compound `COC(=O)c1ccccc1CS(=O)(=O)NC(=O)Nc1nc(OC)cc(OC)n1`, the compound was classed as inactive in test [3].

Turning to `O=[N+]([O-])/N=C1\NCCN1Cc1ccc(Cl)nc1`, the compound was called inactive in [4].

Consider `CCC(C)(C)C(=O)OC1=C(c2ccc(Cl)cc2Cl)C(=O)OC12CCCCC2`, for which the call in test [5] was inactive.

In the case of `CC(C)(C)C(O)/C(=C\c1ccc(Cl)cc1Cl)n1cncn1` (stereo not drawn), in [6], the compound was called inactive.

As for `Oc1cc(Cl)ccc1Oc1ccc(Cl)cc1Cl`, the compound was called inactive in test [3], in test [6], in test [4], in test [7] and in [5]. Moreover, the AC50 in test [7] is 13 µM (active).

Consider `O=C(O)C(F)(F)C(F)(F)C(F)(F)C(F)(F)C(F)(F)C(F)(F)C(F)(F)F`, for which the compound was called inactive in test [1], in [8] and in [2].

Take `COC(=O)c1ccccc1S(=O)(=O)NC(=O)Nc1nc(C)nc(OC)n1`: in test [2], the call was inactive.

`CC(C)(C)C(O)C(Oc1ccc(Cl)cc1)n1cncn1` (stereo not drawn): in [3], the compound was classed as inactive.

For `O=S(=O)(O)C(F)(F)C(F)(F)C(F)(F)C(F)(F)C(F)(F)C(F)(F)C(F)(F)C(F)(F)F`, the AC50 was 34.9 µM (active) and 41 µM (active) in test [6]; 32.7 µM (active) in test [4]; 36.1 µM (active) and 40.4 µM (active) in [8]; 7.53 µM (active) and 43 µM (active) in [2]; 1.73 µM (active) in test [7]; 22.6 µM (active) [middle of 4 runs] in test [9]. The call in [1] and in test [5] was inactive.

For the compound `N#Cc1c(Cl)c(Cl)c(Cl)c(C#N)c1Cl`, the outcome in test [4] and in test [7] was inactive.

`CCCN(CCOc1c(Cl)cc(Cl)cc1Cl)C(=O)n1ccnc1`: in test [10], the AC50 is 13 µM (active).
